High-throughput results from PubChem BioAssay.
This is a sample that favours compounds with a hit; in the whole collection about 2.6% have one here.
TPT1 inh: C. albicans TPT1 enzyme inhibition; 0.81% of 300,000 active; recombinant caTPT1, FP RNA substrate dephosphorylation; inhibition, % at 5 µM;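 active = inhibition above the mean of all tested compounds plus 3 SD, set per screening campaign, cut at about 24% in these data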;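 note: plate controls were DMSO alone for no effect and ferristatin control at 100 nM for full effect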
IDE inh: inhibits human insulin-degrading enzyme in HEK cells; 0.41% of 320,000 active; FAbetaB cleavage, fluorescence polarization; AID 434962; inhibition, % at 5.59 µM;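 active = percent inhibition above the average of all tested compounds plus 3 SD, set per screening campaign, cut at about 16% in these data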;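 note: IDE supplied by intact live HEK cells; FP after avidin binding of uncleaved biotin substrate so inhibition keeps polarization high; 0% = DMSO wells and 100% = 60 µM reference IDE inhibitor Ii1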
Target sequence (P14735 whole entry, looked up): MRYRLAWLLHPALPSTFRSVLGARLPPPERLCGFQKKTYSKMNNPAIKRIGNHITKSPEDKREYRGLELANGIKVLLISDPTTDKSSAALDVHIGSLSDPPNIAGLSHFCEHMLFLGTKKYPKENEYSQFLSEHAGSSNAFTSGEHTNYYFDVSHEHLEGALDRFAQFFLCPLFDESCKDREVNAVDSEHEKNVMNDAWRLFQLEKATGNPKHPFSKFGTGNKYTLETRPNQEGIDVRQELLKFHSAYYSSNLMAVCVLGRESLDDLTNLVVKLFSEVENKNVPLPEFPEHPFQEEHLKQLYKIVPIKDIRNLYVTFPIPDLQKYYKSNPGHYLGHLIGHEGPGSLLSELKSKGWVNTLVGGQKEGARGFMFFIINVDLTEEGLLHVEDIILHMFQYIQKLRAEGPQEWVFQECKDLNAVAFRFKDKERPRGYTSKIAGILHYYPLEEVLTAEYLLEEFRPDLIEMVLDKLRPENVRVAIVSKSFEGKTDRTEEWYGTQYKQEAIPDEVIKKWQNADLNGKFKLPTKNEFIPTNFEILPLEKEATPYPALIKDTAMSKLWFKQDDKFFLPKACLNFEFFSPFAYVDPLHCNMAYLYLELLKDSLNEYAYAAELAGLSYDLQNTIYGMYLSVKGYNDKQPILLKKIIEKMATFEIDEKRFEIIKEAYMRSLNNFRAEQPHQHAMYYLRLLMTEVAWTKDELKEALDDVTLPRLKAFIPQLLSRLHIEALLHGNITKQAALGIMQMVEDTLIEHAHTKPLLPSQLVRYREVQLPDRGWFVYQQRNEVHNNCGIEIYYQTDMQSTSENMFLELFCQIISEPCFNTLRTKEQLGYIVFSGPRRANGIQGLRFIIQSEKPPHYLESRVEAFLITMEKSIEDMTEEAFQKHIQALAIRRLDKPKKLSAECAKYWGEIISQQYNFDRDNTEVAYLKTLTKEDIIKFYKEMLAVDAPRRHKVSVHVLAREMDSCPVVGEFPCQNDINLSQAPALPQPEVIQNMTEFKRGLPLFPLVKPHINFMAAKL
Myeloid diff 2: compounds promoting myeloid differentiation. ER-HoxA9 myeloid progenitors, lysozyme-GFP differentiation, flow cytometry. calls only at 10 µM. 1% of 360,000 active. AID 624256;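 active = normalized GFP-positive differentiation at or above the plate's own cutoff, the solvent-only control mean plus 3 SD; inconclusive = no clear call, values can overlap the other calls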;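 note: cells exposed to compound for four days before flow analysis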
IDE cell activ: activators of human insulin-degrading enzyme in cells; P14735; HEK cells, FAbeta-B cleavage, fluorescence polarization; 0% vehicle, 100% cell-free pure enzyme wells; activation, % at 5.96 µM; 0.073% of 340,000 active;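 active = activation above the mean of all tested compounds plus 3 SD, set per screening campaign, cut at about 17% in these data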
CRFR2-BP ag: CRF-BP/CRF-R2 complex agonism; activation, % at 13.2 µM; HEK293 CRF-R2/CRF-BP, calcium dye fluorescence (FLIPR); percent of saturating CRF peptide response; 0.46% of 350,000 active;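 active = activation of at least 50%, plus an integration ratio under a set limit after plate pattern correction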;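 note: plate controls were neutral control wells without compound for no effect and CRF at EC100 for full effect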
CRFBP-R2 block: CRF-BP/CRF-R2 complex antagonism; 0.59% of 350,000 active; HEK293 CRF-R2/CRF-BP, CRF-induced calcium fluorescence; inhibition, % at 11.8 µM;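 active = inhibition of the ligand-induced calcium signal above about 50% at the single tested concentration, limit read from the data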
Starred values were filed as active, the others as inactive; i = inactive; u = inconclusive; x = no result shown; + = active, no number.

SMILES	TPT1 inh	IDE inh	Myeloid diff 2	IDE cell activ	CRFR2-BP ag	CRFBP-R2 block
COC(=O)CCNC(=O)CCc1ccc(S(=O)(=O)N2CCCCCC2)cc1	x	-4.7	i	16.8	0.1	0.7
O=C(Nc1ccc([N+](=O)[O-])cc1Cl)c1cc(Cl)ccc1O	0.4	1.9	x	2.6	61.0*	87.5*
COC(=O)c1cn(NC(=O)c2ccc(F)cc2)c(=O)c2ccccc12	-2.6	-1.3	i	-1.5	-0.1	104.7*
COc1cccc2c1C(=O)c1c(O)c3c(c(O)c1C2=O)C[C@@](O)(C(C)=O)C[C@@H]3O[C@H]1C[C@H](N)[C@H](O)[C@H](C)O1	x	x	x	18.6*	83.3*	-91.6
CSc1ccccc1OCc1cc(C(=O)N(C)Cc2ccncn2)no1	1.2	-0.6	i	-3.0	0.8	-4.8
O=C(NC(=S)NNC(=O)c1ccc(Cl)cc1Cl)c1cccnc1	-0.5	7.5	i	0.8	-1.4	-6.9
Cc1ccc(C(=O)OCC(=O)N(Cc2ccccc2)C(C)C)cc1C	x	0.9	i	2.6	-0.7	1.2
Cc1ccc2sc(N(CCCN(C)C)C(=O)c3nc4ccccc4s3)nc2c1C	0.2	4.6	i	15.5	7.0	-7.2
CC(Oc1ccccc1)C(=O)NNC(=O)c1cccs1 (centres undefined)	3.9	-0.6	+	6.0	0.5	1.9
COc1ccc(C2N(Cc3ccccc3)CC(=O)N2/N=C(\C)c2ccccc2)cc1 (centres undefined)	-2.1	6.3	i	6.1	0.8	80.7*
O=Cc1cc2ccccc2nc1SCCCF	-1.9	1.4	+	-2.4	-1.1	12.8
CCc1cccc(CC)c1N1C(=O)C2=C(SCCCS2)C1=O	x	x	i	x	137.2*	-126.7
CCOC(=O)c1[nH]c2ccccc2c1NC(=O)NC(C)C	-1.9	11.5	i	7.4	-0.8	10.1
CCN(CC(=O)Nc1c(C(=O)OC)[nH]c2ccc(Cl)cc12)c1ccc2c(c1)OCO2	-26.1	0.7	+	3.1	0.9	1.7
COc1ccc(/C=C2/SC(=S)N(c3ccc(S(=O)(=O)Nc4nccs4)cc3)C2=O)cc1	2.1	8.2	i	-10.4	3.1	1.2
c1ccc(-c2csc3ncnc(NCC4COc5ccccc5O4)c23)cc1 (centres undefined)	1.8	6.4	i	-1.9	-3.8	16.7
COc1ccc(C(=O)NC(Oc2ccccc2)C(Cl)(Cl)Cl)cc1 (centres undefined)	-1.6	3.2	i	2.5	12.2	112.8*
CCN(C(=O)CSc1ccc2ccccc2n1)C1CCCCC1	x	0.3	i	-2.8	3.1	-4.7
O=Cc1c(-c2ccc(Cl)cc2)oc2ccc(O)cc12	-1.9	3.2	i	x	-3.3	-2.7
COc1ccccc1N(Cc1ccccc1)S(=O)(=O)c1cccc(C(=O)Nc2ccc(C)cn2)c1	1.4	4.0	i	3.7	4.2	-0.6
COc1cc(C(=O)Oc2c(CN3CCOCC3)cc(Cl)c3cccnc23)cc(OC)c1OC	-3.1	2.2	+	6.7	-3.5	15.5
N#Cc1c2c(c(=S)n(-c3ccccc3)c1N)CCCC2	-15.7	4.7	+	-2.8	7.8	-10.7
COc1cccc2[nH]c3c(N4CCc5ccccc5C4)ncnc3c12	1.6	1.9	x	x	-6.3	-6.3
CC(C)(C)c1ccc(C(=O)NCc2ccc(Cl)cc2)cc1	-0.2	-1.6	i	4.7	-0.7	-5.3
O=C(Nc1ccc(Cl)cc1)C1CCCN(c2ncnc3c2nc2n3CCCCC2)C1 (centres undefined)	-0.1	5.7	i	3.1	0.5	-5.2
SMILES	TPT1 inh	IDE inh	Myeloid diff 2	IDE cell activ	CRFR2-BP ag	CRFBP-R2 block
C=C(C1=CCN(S(=O)(=O)C(C)(C)C)[C@@H]1CCO)c1ccccc1	x	x	i	0.9	-1.9	-4.8
C#CCOCCOCCOCCNc1nc(N2CCN(C(=O)CCCCCCCCCCNC(=O)[C@H](CCCCN)n3cc(C[C@@H](C)CC)nn3)CC2)nc(N2CCN(C(=O)CCCCCCCCCCNC(=O)[C@H](CCCCN)n3cc(C[C@@H](C)CC)nn3)CC2)n1	-0.6	-1.9	+	39.8*	91.5*	-141.8
COc1cccc(Nc2nc(C(N)c3ccccc3)cs2)n1 (centres undefined)	x	x	+	x	x	x
O=C(CCS(=O)(=O)c1ccc(F)cc1)Nc1ccc(N2CCN(Cc3ccccc3)CC2)cc1	x	1.7	i	-3.4	-1.5	0.1
O=C(COc1ccc2ccccc2c1)Nc1cccc(C(=O)Nc2ccccc2C(=O)O)c1	4.2	0.8	i	-3.0	0.1	59.4*
COc1ccccc1NC(=O)COC(=O)C1=NN(c2ccccc2)C(=O)CC1	x	8.4	i	2.2	-0.6	7.9
COc1cc(OC)cc(C(=O)NC2CC3CCC(C2)N3Cc2ccco2)c1 (centres undefined)	x	x	i	-3.2	-0.5	58.2*
CC1(C(=O)NS(=O)(=O)c2ccccc2C(F)(F)F)CCN1C(=O)c1cccc(F)c1 (centres undefined)	x	x	i	x	x	x
Cc1ccc(C2OC(=O)C=C2c2ccccc2)cc1 (centres undefined)	-0.7	3.0	i	-0.7	-3.2	11.2
O=C(NNC(=O)c1cccc(S(=O)(=O)N2CCCCC2)c1)c1ccccc1	x	2.8	i	2.6	-0.2	103.3*
COc1cccc(-c2cnc3c(NC=O)cc(-c4cc(OC)c(OC)c(OC)c4)cn23)c1	x	x	+	x	x	x
COc1ccc(CN2C[C@@H](CO)O[C@@H](n3cnc4c(N5CCOCC5)ncnc43)C2)cc1	x	x	i	x	x	x
COC(=O)[C@@]12CCCN1[C@H](c1ccc(-c3ccccc3)cc1)[C@@H]1C(=O)N(C)C(=O)[C@@H]12	-1.9	4.2	i	-0.8	-1.4	1.4
O=C(CCSc1ccc(Cl)cc1)N1CCN(c2ccc(O)cc2)CC1	-0.4	2.1	+	2.3	-1.4	6.8
CCn1c(C)nc2cc(C(=O)N/N=C(\C)c3ccccc3O)ccc21	-3.3	2.9	i	5.5	-3.1	0.3
Cc1nc(N2CCc3ccccc3C2)[nH]c(=O)c1Cc1ccccc1	-0.8	2.1	i	5.1	-5.6	-55.6
COc1ccc(S(=O)(=O)NCC2CCCO2)cc1Cl (centres undefined)	0.9	-9.2	i	5.3	-0.9	3.4
Cn1c(CNC(=O)c2ccco2)nnc1SCC(=O)Nc1ccccc1Cl	-2.4	2.0	i	2.5	2.8	-2.2
CC1Cc2ccccc2N1C(=O)COC(=O)c1ccc(Br)o1 (centres undefined)	2.0	4.3	i	-0.8	0.4	-17.4
COC(=O)C(OC(=O)c1ccccc1)C(C)Br (centres undefined)	x	3.6	i	-2.2	-2.9	63.0*
Cc1ccc(C)c(NC(=O)Cn2cc(C(=O)C3CC3)c3ccccc32)c1	-2.7	2.0	i	1.1	-0.6	6.2
Cc1ccc(C)c2sc(NC(=O)c3ccc(N4C(=O)CCC4=O)cc3)nc12	0.7	-1.5	i	1.8	116.2*	-115.2
CCOc1ccc2ccccc2c1/C=N/NC(=O)CNC(=O)c1ccccc1F	-1.4	6.2	i	1.3	-0.8	-16.4
